Data reported in ChEMBL document CHEMBL3988442, “University of Dundee, Small-Polar-MMV Screening Library” (2021).
Screen size: about 48,000 compounds; about 13,000 (27%) showed an effect of 50% or more. This is one part of the list.

Test system: Wolbachia pipientis
Assay: Anti-Wolbachia Cell-Based Screen
Format: functional
Parameters: scale not given: in the data most compounds retested in dose-response had high values
Conditions: 5 µM

Row | SMILES | Percent Effect
1 | CCS(=O)(=O)N1CCCC2(CCCN2Cc2cccc(Cl)c2)C1.O=C(O)C(F)(F)F (stereo not given) | -14.69%
2 | Cn1cc(CNCC2(N3CCCCC3)Cc3ccccc3C2)cn1 | -0.5934%
3 | Cc1nc(C2CCN(S(=O)(=O)c3ccc4c(c3)CCC4)CC2)n[nH]1 | -1.341%
4 | COc1ccc(-c2cc3nn(CC(=O)NC(C)C)c(=O)n3c(C)n2)cc1 | 109.7%
5 | CCOc1ccc(NC(=O)NC2CCc3nc(C)nn3C2)cc1Cl (stereo not given) | -21%
6 | Cc1cnc(C(=O)N(CCN(C)C)Cc2ccc(Cl)cc2)cn1 | 18.7%
7 | Cc1cc(N2CCCN(c3nc(C)nc(C)c3C)CC2)ccn1 | 23.81%
8 | Cc1nc(C2CCCN(C(=O)c3ccnc(N(C)C)c3)C2)no1 (stereo not given) | 127.7%
9 | CCn1nc(C)c(C(=O)N2C[C@@H](CN(C)CCOC)[C@@H](CO)C2)c1C | 114%
10 | CC(C)C(O)CNC(=O)CCCc1ccccn1 (stereo not given) | -2.211%
11 | O=C1NCCCc2c1oc1ccc(O)c(CN3CCOCC3)c21 | 142.2%
12 | CC(C(=O)N1CCc2ccccc2C1)n1cc(Br)cn1 (stereo not given) | 4.145%
13 | O=C(C1CCCCN1Cc1nccn1CC(F)(F)F)N1CCCC1 (stereo not given) | -10.67%
14 | Cc1noc(C)c1CCC(=O)NC(C)c1nnc2n1CCCCC2 (stereo not given) | -4.207%
15 | Cc1[nH]n(-c2ccccc2)c2nnc(N)c1-2 | -6.219%
16 | COc1cccc(S(=O)(=O)Cc2noc(CC(C)C)n2)c1 | -0.9778%
17 | CC(C)Cc1n[nH]c(C2CC(=O)N(CC(C)C)C2)n1 (stereo not given) | -3.52%
18 | O=C1CN(Cc2cn(CC3CCN(C4CCSCC4)CC3)nn2)CCN1 | -10.54%
19 | Cc1ccc(C(=O)NCCn2nc(-n3cncn3)ccc2=O)c(C)c1 | 115.4%
20 | Cc1cc(NC(=O)CCN2CCCC2Cn2cccn2)no1 (stereo not given) | 85.34%
21 | Cc1ccc(O)c(C(=O)NCCCS(=O)(=O)Cc2ccccc2)c1 | -4.048%
22 | O=C(COCC1CC1)N1CCCC1c1nc(-c2ccccc2F)c[nH]1 (stereo not given) | 4.201%
23 | Cc1nn(C)c(C)c1C1CCCN1C(=O)c1ccnc(N(C)C)c1 (stereo not given) | 114%
24 | Cc1cc(NC(=O)CCN2CCCCC2Cn2cncn2)no1 (stereo not given) | 123.3%

Row | SMILES | Percent Effect
25 | O=C(CSc1ccncc1)N1CCC2(CC1)c1ccccc1CC2O (stereo not given) | -6.227%
26 | CCc1nnc2n1CCN(C(=O)c1cnc(C3CC3)s1)C2 | -2.147%
27 | CCc1c(C)nc2n(c1=O)CC(C(=O)Nc1ccccc1F)CS2 (stereo not given) | -0.8379%
28 | N[C@H]1CN(C(=O)c2ccccc2OCCc2ccccc2)C[C@@H]1C1CC1 | 18.87%
29 | CC(C)c1cc(C(=O)N(c2ccc(F)cn2)C2CCOCC2)on1 | -4.853%
30 | O=C(Nc1ccc(CC(=O)N2CCSCC2)cc1)NC1CCCC1 | -7.412%
31 | COCC(=O)N1CCC(c2nc3ccc(N4CCOCC4)cn3n2)CC1 | -4.439%
32 | CC(=O)N(C)c1nc(CN2CCCCC2Cn2cncn2)cs1 (stereo not given) | -7.447%
33 | CC(C)c1nc(CNc2ccc(CCO)cc2)cs1 | -6.765%
34 | O=C(CCCn1cncn1)NC1(c2ccc(Cl)cc2)CCC1 | -16.99%
35 | CCOc1ncnc2c1CCN(C(=O)NCc1cccnc1)CC2.O=C(O)C(F)(F)F | 0.188%
36 | CN(C)C(=O)c1ccc2c(c1)N(C)C(CC(=O)NC(CO)CO)CO2 (stereo not given) | 0.9161%
37 | COc1ccc(OC)c(NC(=O)CSc2ccc3nncn3n2)c1 | 92.9%
38 | CCC1CN(CCNS(C)(=O)=O)c2ccccc2O1 (stereo not given) | -11.22%
39 | COc1ccc(OCCC(=O)N2CCCC2Cn2cccn2)cc1 (stereo not given) | 116.7%
40 | Cc1ccc(S(=O)(=O)N2CCCCC(N3CCN(C)CC3)C2)cc1F (stereo not given) | -10.96%
41 | CCOCC1c2c(cnn2CC2CC2)CCN1C(=O)c1ccncn1.O=C(O)C(F)(F)F (stereo not given) | -2.874%
42 | O=C(NCc1ccccc1CO)Nc1ccc2c(c1)CCC2 | -12.78%
43 | CC(C)(C)OC(=O)NCC1CCCCN1Cc1ccccn1 (stereo not given) | 1.475%
44 | O=C(NCCCNc1ccc(C(F)(F)F)cn1)c1ccc(F)cc1F | 139.7%
45 | Cn1cnnc1S(=O)(=O)C1CCN(C(=O)c2ccco2)CC1 | 9.772%
46 | COc1c(CNC2CCc3c(F)cccc32)c(C)nn1C.Cl (stereo not given) | 125.6%
47 | Cl.Cn1ccnc1N1CCN(C(=O)Cc2ccc(F)cc2)CC1 | 9.363%
48 | Cc1cnn(C2CCCN(C(=O)c3ccc(O)nc3)C2)c1 (stereo not given) | 123.6%

Row | SMILES | Percent Effect
49 | CCOCCCn1c(NC(=O)c2cnc(C)s2)nc2ccccc21 | 27.94%
50 | Cc1ccc(CN2C[C@H](NC(=O)c3nccn3C)[C@H]3OCCC[C@H]32)o1 | 104.4%
51 | Cc1cc(C(C)NC(=O)N2CCC(n3cncn3)CC2)c(C)s1 (stereo not given) | 2.137%
52 | Cn1cc(C2(C)CN(Cc3ccc(O)c(Cl)c3)CCO2)cn1 (stereo not given) | -11.09%
53 | N#Cc1cccc(S(=O)(=O)Nc2c(F)cccc2N2CCCC2)c1 | -6.503%
54 | Cc1cncc(CN2CC[C@@](O)(CNC(=O)c3c[nH]cn3)[C@H](O)C2)c1 | 108.4%
55 | Cc1cccc(CN2C[C@@H]3CC[C@H](C2)N(Cc2c(C)noc2C)C3=O)n1 | -29.28%
56 | CC(C)(C)CN1CCC(c2nnc(Cn3ccnc3)n2C2CC2)CC1 | -15.12%
57 | O=C(c1cccnc1O)N1CCOC(c2ccc(Cl)cc2)C1 (stereo not given) | -6.348%
58 | CCOCc1nc2c(c(NC(CC)c3ccnn3C)n1)CCNCC2 (stereo not given) | -1.595%
59 | NC(=O)C(CNC(=O)CCc1ccccc1)Cc1ccc(F)cc1 (stereo not given) | 119.3%
60 | Cc1cc(N2CCN(C(=O)c3cc(Cl)c[nH]3)CC2)nc(C)n1 | -11.81%
61 | CC(C)c1ccc(OCCC(=O)N2CCC(CC(N)=O)CC2)cc1 | -11.97%
62 | COCCn1ccnc1C1CCCN(C(=O)c2ccncc2F)C1 (stereo not given) | 0%
63 | COc1ccc(C(=O)NC2CC2)c(OC2CCN(CCCSC)CC2)c1 | -3.444%
64 | CCOc1ccc(CN2C(=O)CC(C)(C)C2=O)nc1 | -21.77%
65 | Cc1nc(CN2C(=O)COC3(CCN(CC4CC4)CC3)C2C)cs1.O=C(O)C(F)(F)F (stereo not given) | 98.79%
66 | Cn1ccnc1C1CCCN(C(=O)c2ccncc2F)C1 (stereo not given) | 111.1%
67 | CN(C)CCOCC1CN(C(=O)c2cccnc2)Cc2ccnn2C1 (stereo not given) | -7.083%
68 | c1cnn(CC2CN(Cc3noc(C4CC4)n3)CCO2)c1 (stereo not given) | -0.1842%
69 | CCC(Nc1cccc(Oc2ccc(C#N)cc2)c1)C(N)=O (stereo not given) | 17.41%
70 | O=C(CC1CC1)N[C@@H]1CN(Cc2nccs2)C[C@@H]2CCCO[C@@H]21 | -7.838%
71 | Cc1nnc([C@@H]2CC[C@@H]3[C@@H](CCN3C3CCOCC3)O2)o1 | -2.772%
72 | c1ccc(CN2CCC(NCCSc3ncn[nH]3)C2)cc1 (stereo not given) | 12.73%

Row | SMILES | Percent Effect
73 | Cc1nc(O)cc(C2CCN(C(=O)C(C)Cn3nc(C)nc3C)CC2)n1 (stereo not given) | -10.44%
74 | O=C(Cn1cc(C2CC2)nn1)NC(c1ccc(Cl)cc1)C1CC1 (stereo not given) | -3.06%
75 | CCC(NCCn1cccn1)C(=O)Nc1cc(C)on1 (stereo not given) | -12.89%
76 | Cn1nc(CN2CCCC2)c2c1CN(C(=O)c1cccnc1)CC2.O=C(O)C(F)(F)F.O=C(O)C(F)(F)F | -3.711%
77 | CC(C)c1nnc(NC(=O)NCc2ccc(CO)c(F)c2)s1 | -3.606%
78 | COc1ccc(-c2noc(Cn3cc4c(n3)CCC4)n2)c(OC)c1OC | 2%
79 | CC(C)Oc1ncc(C(=O)N2CCC(N(C)C)CC2)cc1Cl | -24.51%
80 | CCCc1nc(CN(CC)C(=O)c2ccc3ncsc3c2)no1 | -3.567%
81 | CN(C)[C@@H]1CN(C(=O)CCc2ccccc2)[C@@H]2CCCO[C@H]12.O=C(O)C(F)(F)F | 98.44%
82 | OC1(Cn2ccc3ncccc32)CCN(Cc2cccs2)CC1 | 107.1%
83 | CCOc1cc(C(=O)O)cc(-c2ccccc2)c1OC | -26.33%
84 | Cn1ccc(C(=O)N2CCN(c3ccccn3)CC2)cc1=O | 94.46%
85 | CC(C)CN(CC(=O)O)C(=O)c1ccc(F)cc1 | 116.8%
86 | CN(C)C1CCN(C(=O)NCc2ccccc2Cn2cncn2)CC1 | -21.25%
87 | O=C(c1cc(-c2cccs2)on1)N1CCCCC1Cn1cccn1 (stereo not given) | 91.35%
88 | c1cc(CN2CCCCC2c2ccc(Nc3cnccn3)nc2)ccn1 (stereo not given) | 159%
89 | Cc1ccc2cc(CN(C)Cc3nccs3)c(=O)[nH]c2c1 | -5.099%
90 | CCNc1ncc(C2CC(=O)Nc3c2cnn3Cc2ccncc2)cn1 (stereo not given) | 0.3044%
91 | CCc1n[nH]c(C2CN(C(=O)c3ccc4c(c3)CCC4)CCO2)n1 (stereo not given) | 79.95%
92 | O=C(Nc1ccccc1OC(F)(F)F)C1CCS(=O)(=O)C1 (stereo not given) | 4.045%
93 | COCC(=O)N1CCC(Cc2nccnc2-c2c(C)n[nH]c2C)C1 (stereo not given) | 109.3%
94 | CN(Cc1ccccn1)c1nccc(N2CCN[C@H]3CS(=O)(=O)C[C@H]32)n1 | -6.376%
95 | O=C(O)C(F)(F)F.c1coc(CN2CCn3c(COCC4CC4)nnc3C2)c1 | -16.88%
